The values that follow come from PubChem BioAssay AID686978 (National Center for Advancing Translational Sciences (NCATS), 2013).

Hit rate of the full screen: of about 420,000 compounds, about 64,000 (15%) were called active. Inconclusive results (about 27%) are left out. These entries were drawn from the full list. Unmarked numbers belong to inactive results. The call rests on the fitted dose curve; in most records, active means well fitted inhibition curve with a large enough effect; inconclusive means small, poorly fitted or top-dose-only effect; inactive means flat fitted curve, though single readings scatter.
On the % scale 0 is the no-effect control and ±100 the full control effect; potency means the concentration at half of the fitted maximal effect.

The nature of this test: qHTS for Inhibitors of human tyrosyl-DNA phosphodiesterase 1 (TDP1): qHTS in cells in absence of CPT. Further: nearly all actives have a fitted effect of over 55% in size. The following applies: DT40 Tdp1-/- hTDP1 cells, no CPT, ATP luminescence, 48 h; activity change, negative = growth inhibition: at 46.2 µM (top of the series). A digest of the protocol:
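Cells were dispensed at 400 per well, compounds added by pin tool, plates incubated ≥48 hr at 37 °C, then CellTiter-Glo added for 30 min at room temperature before luminescence reading. Line: DT40 Tdp1-/- complemented with hTDP1; camptothecin omitted.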
In general terms: Quantitative high-throughput screening tests each substance at several concentrations.
Take `Cc1nnc(SCc2cccc(Cl)c2)n(N)c1=O`: the “activity change, negative = growth inhibition” value was 2.72%.
Still for that read-out and setting: under `Cc1ccc(S(=O)(=O)N(C)C)cc1NC(=O)/C=C/c1cccs1` stands -25%.
Regarding `Cn1cnc(S(=O)(=O)N2C[C@@H](O)COC[C@@H]3O[C@H](CC(=O)NC4CCC4)CC[C@H]32)c1`, the “activity change, negative = growth inhibition” value was -4.51%.
For the molecule `C=CCOC(=O)C1=C(C)NC(C)=C(C(=O)OCC=C)C1c1cccs1`, the Potency is 18.4 µM (active).
As for `Cc1ccc(C)c(Cn2c(CCCNC(=O)C3CCCCC3)nc3ccccc32)c1`, the Potency is 16.4 µM (active).
Turning to `COC(=O)c1cc2occc2n1Cc1nc(-c2ccccc2C)oc1C`, the “activity change, negative = growth inhibition” value was -19.5%.
`O=C(CSc1nnc(Cn2cnc3ccccc32)o1)c1ccccc1`: the Potency was 10.3 µM (active).
Take `O=C(NCCc1ccc2c(c1)OCCO2)c1cc2ccccc2o1`: the Potency was 20.6 µM (active).
As for `CSc1cc(C)[nH]c(=O)n1`, the “activity change, negative = growth inhibition” value is 17.6%.
On the same count and under the same terms, under `COC(=O)C(CC(=O)Nc1cc(C)ccc1C)Nc1ccccc1OC` (stereo unspecified) stands -2%; under `O=C(Nc1ccccc1)N(Cc1cccnc1)Cc1ccco1`, -2.21%.
For `CC1(C)C(=O)Nc2ccccc2N1C(=O)COC(=O)Cn1cnc2ccccc2c1=O`, the “activity change, negative = growth inhibition” value was -10.5%.
The same measure, in the same setting: under `O=S(=O)(Oc1ccccc1C(=S)N1CCOCC1)c1ccc(Cl)cc1` stands -24.6%.
For the molecule `NC(=O)C(Cc1ccccc1)NC(=O)C12CC3CC(CC(C3)C1)C2` (stereo unspecified), the “activity change, negative = growth inhibition” value was -27.5%.
Still for that read-out and setting: under `C=C(C)c1cccc(C(C)(C)NC(=O)N2CCN(c3ncccn3)CC2)c1` stands -17.4%.
Consider `COc1ccc(C2CC(=O)Nc3c2c(=O)nc2c(C)cccn32)cc1OC` (stereo unspecified), for which the “activity change, negative = growth inhibition” value was -13%.
Still for that read-out and setting: under `Cc1c(Cl)c([N+](=O)[O-])nn1CC(=O)NCCCN1CCOCC1` stands 0.962%; under `CCc1nc(NCCO)c(C#N)c2c1CCCC2`, 2.76%; under `FC(F)(F)c1ccccc1-c1nc(-n2ccnc2)c2ccccc2n1`, 1.22%.
Still for that read-out and setting: under `CC(=O)Nc1ccc(NC(=O)CN2CCCC(C)C2)c(Cl)c1` (stereo unspecified) stands -19.7%; under `COc1ccc(C)cc1NC(=O)CSc1nnc(CC(=O)Nc2ccccc2F)n1C`, -9.59%.
The same measure, in the same setting: the figure for `O=C(O)C(CCc1ccccn1)c1ccccc1` (stereo unspecified) is -12.4%.
Take `Cc1ccc(SCCN2C(=O)NC(C)(C)C2=O)cc1`: the “activity change, negative = growth inhibition” value is -8.19%.
On the same count and under the same terms, under `COCCn1cnnc1SCC(=O)Nc1cccc(S(=O)(=O)N2CCCCC2)c1` stands -10.9%; under `COc1cccc(CNCc2ccc3c(c2)OCO3)c1`, -23.4%.
`Cc1cc([N+](=O)[O-])ccc1NC(=O)c1ccc(NC(=O)C(C)C)cc1`: the Potency is 18.4 µM (active).
As for `Nc1ncc(S(=O)(=O)Nc2ccc(OC(F)(F)F)cc2)cn1`, the “activity change, negative = growth inhibition” value is -22.8%.
Take `CCOC(=O)c1c(/N=C/c2cc(C)ccc2O)sc2c1CCC2`: the “activity change, negative = growth inhibition” value was -29.3%.
Turning to `COc1cccc(-c2ccc(SCC(=O)N3CCN(c4ccccc4)CC3)nn2)c1`, the Potency is 16.4 µM (active).
In the case of `CCN(CC)S(=O)(=O)c1ccc(N(C)Cc2ccc(C(F)(F)F)cc2)nc1`, the Potency was 13 µM (active).
In the case of `Cc1ccc(Nc2nc(Cl)c(C=O)s2)cc1`, the Potency is 23.1 µM (active).
For the molecule `CC(C)Oc1ccc(C(=O)NC(C)(C)CO)cc1`, the “activity change, negative = growth inhibition” value is -14.9%.
Consider `CC(=NCC1CCCO1)c1c(O)[nH]c(=O)[nH]c1=O` (stereo unspecified), for which the “activity change, negative = growth inhibition” value was -21.1%.
For `Cc1onc(-c2ccc(Cl)cc2)c1-c1ccnn1S(=O)(=O)c1ccc(Cl)cc1`, the Potency was 16.4 µM (active).
On to `NS(=O)(=O)c1ccc(N=Cc2ccc(Br)s2)cc1`, for which the “activity change, negative = growth inhibition” value is -1.33%.
In the case of `Cc1nc2ccccc2c(=O)n1NC(=O)c1ccc(Cl)c([N+](=O)[O-])c1`, the “activity change, negative = growth inhibition” value was 13.5%.
The same measure, in the same setting: the figure for `O=C1CCC(=O)N1CCC(=O)N(C(=O)NC1CCCCC1)C1CCCCC1` is -19.6%; for `O=C(NNC(=S)NCCCN1CCOCC1)c1ccncc1` it is 3.65%; for `O=C(Nc1c[nH]c(=O)[nH]c1=O)OCc1ccccc1` it is -22.5%.
Turning to `Cc1ncoc1C(=O)NCCC(c1ccccc1)c1ccccc1`, the “activity change, negative = growth inhibition” value was -29.6%.
Consider `COCCn1c(SC(C)C(=O)NC2CC2)nnc1-c1cccc(C)c1` (stereo unspecified), for which the “activity change, negative = growth inhibition” value is -19.5%.
Same read-out and setting: the figure for `CNC(=O)NC(=O)CSc1nnc(-c2ccc(F)cc2)n1CC1CCCO1` (stereo unspecified) is -4.38%.
In the case of `CCN1CCN(C(=O)CN(C)S(=O)(=O)c2ccc3ccccc3c2)CC1`, the “activity change, negative = growth inhibition” value is -1.29%.
With `CCN(CCCNC(=O)Cn1ncc2c([nH]c3ccccc32)c1=O)c1cccc(C)c1`, the “activity change, negative = growth inhibition” value is -22.4%.
As to `O=C(NCCc1ccccn1)c1nc(Cn2cc([N+](=O)[O-])cn2)no1`, the “activity change, negative = growth inhibition” value is 3.68%.
`COc1ccc(NC(=O)CSc2nc3ccccc3c(=O)n2C)cc1`: the Potency was 10.3 µM (active).
`COc1ccc(OCC(O)CNC(=O)Nc2ccc(Cl)cc2)cc1` (stereo unspecified): the “activity change, negative = growth inhibition” value was 10.9%.
On the same count and under the same terms, under `Cc1ccc(Nc2c(O)nc[nH]c2=O)cc1C` stands -1.29%.
As for `Cc1nnc(SCC(=O)Nc2cccc(N)c2)n1-c1ccccc1`, the “activity change, negative = growth inhibition” value was -23.3%.
Still for that read-out and setting: under `CC(C)Oc1ccc(CCC(=O)NNC(=S)NCc2ccccc2)cc1` stands 16.7%; under `Cc1occc1C(=O)Nc1cccc(S(=O)(=O)N2CCOCC2)c1`, -21.2%.
